Screens from PubChem BioAssay.
An excerpt weighted towards active compounds, which were near 8.7% of everything screened.
JMJD2A Tudor inh: inhibitors of human JMJD2A Tudor domain. O75164. AlphaScreen JMJD2A-Tudor / H3K4me3 peptide binding. Potency, µM (titrated, usually from 114 µM), usual class: inhibitors. 390,000 compounds, 4.4% hits. AID 504339; also: nearly all actives have a fitted effect of over 50% in size
BAZ2B inh: inhibitors of human BAZ2B bromodomain; Q9UIF8; AlphaScreen BAZ2B-H3K14Ac peptide displacement; Potency, µM (titrated, usually from 114 µM), actives largely listed as inhibitors; 360,000 compounds, 4.4% hits; AID 504333; also: nearly all actives have a fitted effect of over 60% in size
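AlphaScreen displacement of biotin-H3(5-23)K14Ac peptide (50 nM final) from BAZ2B (50 nM final) in PBS pH 7.4, 0.01% Tween-20; complex preformed 30 min RT, then compounds (top 110 uM) 30 min RT, beads 20 min dark.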
G9a inh: G9a (human) methyltransferase inhibition; AID 504332; Q96KQ7; 350,000 compounds, 8.8% hits; Potency, µM (doses to about 102 µM), most hits filed as inhibitors; G9a H3K9 monomethylation, AlphaScreen, 2 h; also: nearly all actives have a fitted effect of over 75% in size
Target sequence (Q96KQ7 913-1193 limits assumed): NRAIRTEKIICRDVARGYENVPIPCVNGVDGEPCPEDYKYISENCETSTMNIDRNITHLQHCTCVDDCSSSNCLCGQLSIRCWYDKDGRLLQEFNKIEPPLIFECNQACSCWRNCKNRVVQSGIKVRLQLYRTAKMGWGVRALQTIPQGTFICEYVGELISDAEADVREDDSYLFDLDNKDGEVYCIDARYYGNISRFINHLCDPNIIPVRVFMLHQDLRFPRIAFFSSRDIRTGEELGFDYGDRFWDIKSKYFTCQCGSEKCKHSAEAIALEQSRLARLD
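Using a bead-based AlphaScreen, monomethylated H3K9 product from 2 h room-temperature reactions (G9a 20 nM, peptide 500 nM, SAM 20 uM) was detected with 0.5 ug/mL rabbit anti-H3K9me1 antibody.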
ALOX12 inh: ALOX12 (human) lipoxygenase inhibition; P18054; purified 12hLO, xylenol orange hydroperoxide absorbance; Potency, µM (doses to about 108 µM), hits mostly inhibitors; 580,000 compounds, 1.1% hits
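Purified human 12hLO at 150 nM in 25 mM Hepes, 0.01% Triton X-100, pH 7.0, preincubated 15 min at room temperature with compound. Reaction started with 40 uM arachidonic acid, 30 min at room temperature. Hydroperoxide measured by Fe-xylenol orange, 573/405 nm absorbance ratio.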
Sfp inh: Sfp phosphopantetheinyl transferase inhibition; Biochemical Sfp PPTase activity, qHTS; AID 1490; Q9F4F7; Potency, µM, actives largely listed as inhibitors; 310,000 compounds, 3.5% hits;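 also: the enzyme is Sfp with the accession as filed and its product quenches rhodamine fluorescence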
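Step 1, compound plus 15 nM Sfp-PPTase, 15 min, room temperature. Step 2, add rhodamine-CoA (5 uM) and BHQ-2-YbbR (12.5 uM). Step 3, read 525/598 nm fluorescence at 0 and 30 min.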
HP1b binding inh: inhibitors of HP1-beta chromodomain binding to methylated histone tails | AlphaScreen HP1-beta / biotin-H3K9me3 peptide binding | AID 540317 | P83916 | 390,000 compounds, 0.56% hits | Potency, µM (series often up to 114 µM), actives largely listed as inhibitors; also: nearly all actives have a fitted effect of over 70% in size
Target sequence (P83916 whole entry, looked up): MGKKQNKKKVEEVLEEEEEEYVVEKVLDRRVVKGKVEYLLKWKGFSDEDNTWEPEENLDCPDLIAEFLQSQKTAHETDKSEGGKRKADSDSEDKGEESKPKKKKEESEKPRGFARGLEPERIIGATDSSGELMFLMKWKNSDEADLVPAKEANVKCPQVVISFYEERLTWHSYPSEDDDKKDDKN
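Compound inhibition of the preformed complex between 50 nM HP1-beta and 50 nM biotinylated H3K9me3 peptide was read by AlphaScreen. Buffer was PBS pH 7.4 with 0.01% Tween-20. Incubations ran 30 min at room temperature, with 10 ug/mL donor/acceptor beads.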
A number is an active result; . = inactive; ? = inconclusive; / = no result shown; ! = not confirmed by another sample; [ ] = remark or other dose. Calls follow the shape of the dose curve; as a rule, active = well fitted curve in the direction sought with a large enough effect; inconclusive = small, poorly fitted or top-dose-only effect, or another doubt; inactive = no such curve, though single readings can be large; an effect the other way counts as inactive or inconclusive.

SMILES | JMJD2A Tudor inh | BAZ2B inh | G9a inh | ALOX12 inh | Sfp inh | HP1b binding inh
O=[S+]1([O-])NC2(CCN(CC3CCCC3)C2)COc2ccncc21 (stereo not given) | / | / | / | .[6.33 µM] | / | /
Cc1ccc2c(c1)CC1(CN2C)C(=O)NC(=O)N(c2cc(C)ccc2C)C1=O (stereo not given) | . | . | 5.62µM | . | . | .
COc1ccc(OC)c(-n2c(O)c(C=NCCN3CCNCC3)c(=O)[nH]c2=S)c1 | . | . | . | . | . | .
C[C@]12CC[C@@H]3c4ccc(O[C@@H]5O[C@H](C(=O)O)[C@@H](O)[C@H](O)[C@H]5O)cc4CC[C@H]3[C@@H]1C[C@@H](O)[C@@H]2O | . | . | ? | ? | 79.4µM | .
CCCCCCCCCCCCCCCC[n+]1ccccc1 | . | / | .[2.33 µM] | ? | 50µM! | .
O=c1[nH]c(=S)[nH]c(O)c1N=Nc1ccc(SC(F)F)cc1 | . | . | 44.7µM | ? | . | .
COc1ccc(-c2cc([C@H]3CN4CC[C@H]3C[C@@H]4CNC(=O)NC(C)C)n(C)n2)cc1 | / | / | / | . | / | /
COc1ccc(CCNCc2ccc(SC)cc2)cc1 | . | . | / | ? | . | .
C=C(Cl)CN1CCC(N2CCCCC2)CC1 | / | / | / | . | / | /
COc1ccc(OC)c(-n2c(O)c(/C=C3\C(C)=Nc4ccccc43)c(=O)[nH]c2=O)c1 | . | . | 50.1µM | ? | . | .
NC(=O)CI | / | / | 2.4µM | . | / | /
CC(Cl)C(=O)NC(C)(C)C (stereo not given) | / | / | / | . | / | /
O=C(CNC12CC3CC(CC(C3)C1)C2)c1ccc(Cl)cc1 | / | / | / | . | / | /
CC1c2cccn2-c2ccccc2CN1C(=O)Nc1ccc(F)cc1F (stereo not given) | / | / | / | . | / | /
Cc1ccc(N2C(=O)NC(=O)/C(=C\c3ccsc3)C2=O)cc1C | / | . | ? | / | 50.1µM | /
COc1cc2c(cc1OCc1ccccc1)NC(=O)C21CCN(C(=O)c2ccccc2)CC1 | / | / | / | . | / | /
CC(=NNC(=S)N1CC2CCC(CC2)C1)c1nccs1 | 20µM | / | / | ? | / | ?
O=C(CCS(=O)NCc1ccccc1)NCc1ccccc1 (stereo not given) | / | . | 18µM | / | 89µM | /
C=Cn1ccnc1P(=S)(c1ccc(N(C)C)cc1)c1nccn1C=C | ? | ? | . | . | . | .
CN1CCN(c2ccc([N+](=O)[O-])c(NCc3ccco3)c2)CC1 | ? | ? | ? | . | . | .
Cn1nc(-c2ccc3ccccc3c2)cc1[C@H]1CN2CC[C@H]1C[C@@H]2CNS(=O)(=O)c1cccs1 | / | / | / | . | / | /
O=C(N/N=C1/CN2CCC1CC2)c1cccc(O)c1 | 44.7µM | ? | 10µM | ? | . | .
CCN(CC)Cc1cc(Nc2ccnc3cc(Cl)ccc23)ccc1O | . | 50.1µM! | ? | . | . | .
CC(C)(C)NC(=O)N1[C@H]2CC[C@@H]1c1cncnc1C2 | / | / | / | . | / | /
Cc1ccc(N2C(=O)NC(=O)C3(Cc4cc(C)ccc4N(C)C3)C2=O)c(C)c1 (stereo not given) | / | / | / | . | / | /
SMILES | JMJD2A Tudor inh | BAZ2B inh | G9a inh | ALOX12 inh | Sfp inh | HP1b binding inh
Cc1ccc(NC(=O)COC(=O)/C=C/c2ccco2)cc1S(=O)(=O)N(C)C | ? | ? | 14µM | . | 45µM | .
O=c1[nH]c(=O)n(Cc2ccccc2)c(O)c1/C=N/NCCO | 56.2µM | 50.1µM | 50.1µM | . | . | .
C[N+]12CCC(CC1)C(C#N)(N1CCOCC1)C2 (stereo not given) | ? | . | 50.1µM | ? | . | .
CCc1ccc(CNCCc2ccc(OC)cc2)cc1 | / | / | / | 2.51µM | / | /
N#Cc1cccc(NC(=O)Nc2ccc3n(c2=O)C[C@H]2C[C@@H]3CN(C3CCOCC3)C2)c1 | / | / | / | 15.8µM | / | /
CCN1C(=O)NC(=O)/C(=C/c2cc(C)n(-c3sc(C)c(C)c3C#N)c2C)C1=O | ? | . | . | ? | 16µM | ?
Nc1cccc(N=Cc2c(O)n(Cc3ccc(F)cc3)c(=O)[nH]c2=O)c1 | . | . | 12.6µM | . | . | .
C[S+](CC[C@H](N)C(=O)O)C[C@H]1O[C@@H](n2cnc3c(N)ncnc32)[C@H](O)[C@@H]1O (stereo not given in full) | 12.6µM | . | 3.55µM | / | ? | .
CN(C)C(CSS(=O)(=O)c1ccccc1)CSS(=O)(=O)c1ccccc1 | / | / | / | 0.708µM | / | /
c1ccc2ccccc2c1 | . | . | .[0.501 µM] | . | ? | .
COc1ccccc1-n1c(O)c(/C=N/NC(=S)Nc2ccccc2)c(=O)[nH]c1=S | ? | ? | / | . | 10µM | .
CCOc1ccc(N2C(=O)c3ccccc3C2=O)cc1 | . | . | . | . | . | .
Clc1ccccc1CN1CCN(c2cccc3[nH]ccc23)CC1 | ? | 39.8µM | 28.2µM | / | . | ?
C=CCn1c(O)c(C=NCCCOc2ccc(CC)cc2)c(=O)[nH]c1=S | . | . | ? | . | . | .
CN1CC(C(=O)c2cccs2)C(c2ccc(Cl)cc2)C1 (stereo not given) | . | . | . | . | . | .
CC(=O)OCC[N+](C)(C)C | . | . | . | ? | . | .
Cc1cccc(C)c1N1CCN(c2c(C)cccc2C)CC1 | . | . | 40µM | ? | . | .
CCOc1ccc(-n2c(O)c(C=Nc3ccc(N(CC)CC)cc3)c(=O)[nH]c2=O)cc1 | . | . | ? | . | ? | .
O=C1NC(=O)N(c2ccc3c(c2)OCO3)C(=O)/C1=C\c1ccsc1 | . | . | / | ? | 35.5µM | .
COc1ccccc1NS(=O)(=O)c1cc(NC(=O)c2ccc(Cl)nc2)ccc1N1CCCC1 | 56.2µM | / | / | / | / | ?
CCc1ccc(NC(=O)CN2C(=O)CN=C(c3ccc(OC)cc3)c3c2sc2c3CCC2)cc1 | / | / | / | . | / | /
O=Cc1ccc(O)c(O)c1 | 22µM | 56µM | ? | ? | 32µM | .
CC(C)COc1ccc(Cc2c(O)[nH]c(=S)[nH]c2=O)cc1 | . | . | .[0.501 µM] | 8.91µM | ? | ?
COc1ccc(Cn2c(N)c(C(=O)NCc3ccco3)c3nc4ccccc4nc32)cc1 | . | . | . | . | 45µM | .
COC(=O)C1=Nc2ccccc2/C1=C\c1c(O)n(-c2ccc(Br)cc2)c(=O)[nH]c1=O | ? | 56.2µM | 15.8µM | 35.5µM | 44.7µM | .
SMILES | JMJD2A Tudor inh | BAZ2B inh | G9a inh | ALOX12 inh | Sfp inh | HP1b binding inh
Cn1c(O)c(C(c2ccccn2)c2c(O)n(C)c(=S)n(C)c2=O)c(=O)n(C)c1=S | 3.98µM | 5.01µM | 3.98µM | . | ? | .
COc1ccccc1N1CCN(Cc2c(F)cccc2F)CC1 | . | . | .[12.7 µM] | . | . | .
C=Cn1ccnc1P(=S)(c1c(C)nn(-c2ccccc2)c1C)c1nccn1C=C | . | . | 50.1µM | . | . | .
COc1cccc(N2C(=O)NC(=O)C3(Cc4cc(C)ccc4N(C)C3)C2=O)c1 (stereo not given) | ? | . | 2.82µM | ? | . | .
O=c1[nH]c(=O)n(-c2ccccc2)c(O)c1/C=C1/C(c2ccccc2)=Nc2ccccc21 | ? | ? | ? | ? | . | .
CCN(CC)C(=O)c1ccc(NC(=O)CSc2ccc3ccccc3n2)cc1 | / | / | / | . | / | /
